What all share (test): NCI-60 one-dose screen, 48 h (100 = growth as untreated, 0 = no growth, -100 = all killed)
What all share (conditions): 10 µM unless noted

In assay [1] the test system is SR leukemia.
Assay [2] has as its system RPMI-8226 leukemia.
Assay [3] has as its system OVCAR-8 ovarian.
Assay [4] concerns OVCAR-5 ovarian.
The subject of assay [5] is OVCAR-4 ovarian.
The test system of assay [6] is SK-OV-3 ovarian.
Assay [7] relates to IGROV1 ovarian.
The test system of assay [8] is OVCAR-3 ovarian.
The test system of assay [9] is HS 578T breast.
Assay [10] relates to NCI/ADR-RES ovarian.

The record followed here is PubChem BioAssay (NCI).

Compounds without any hit were thinned out: in the full panel of roughly 83,000, 20% have a hit.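 Results are percent growth after 48 hours of single-concentration exposure. 100 means growth as in untreated cells, lower positive values show inhibition; negative values down to -100 show cell death.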 Values without a mark were called inactive. The source made the active and inactive calls. The calls were made as follows: active = growth percent below 10; inactive = the rest.

Regarding `CC(=O)OC[C@]12CC[C@H]3[C@@H](C[C@H]4O[C@]45CC=CC(=O)[C@]35C)[C@]1(O)CC[C@@]2(O)[C@@](C)(O)C1CC(C)=C(C)C(=O)O1` (some centres undefined), the growth in [1] was 10.4%; in assay [2], -19.6% (active); in assay [3], 7.69% (active); in assay [4], -24.1% (active); in assay [5], 19.8%; in assay [6] it was -13.1% (active). Besides, the growth in assay [7] is -55.1% (active); in [8] it was -23.7% (active); in assay [9], -1.18% (active); in [10], 38.9%.

With `C=C1C(=O)O[C@H]2[C@H]1CC/C(Cn1cc(CNC(=O)Cc3cn(C(=O)c4ccc(Cl)cc4)c4ccc(OC)cc34)nn1)=C\CC[C@@]1(C)O[C@@H]21`, the growth in assay [1] was -28% (active); in assay [2], -40.2% (active); in assay [3], -64.2% (active); in assay [4], 58.3%; in [5], 18.8%; in assay [6], 88.9%. Also, the growth in assay [7] was -18.7% (active); in assay [8], -82.3% (active); in [9], 24.7%; in assay [10] it was 95.9%.

For `O=c1ccn(C2CC(O)C(O)C(CO)O2)c(=O)[nH]1` (centres undefined), the growth was 123% in [1]; 85.7% in assay [2]; 116% in [3]; 108% in [4]; 108% in assay [5]; 114% in assay [6]. For the same compound, the growth in [7] is 118%; in [8], 123%; in assay [9], 120%; in assay [10], 113%.

With `CCN(CC)CCOC(=O)C(c1ccccc1)(c1ccccc1)C(C)C`, the growth is 84% in assay [1]; 96% in assay [2]; 87% in [3]; 87.2% in [4]; 94.8% in assay [5]; 81.9% in assay [6]. Besides, the growth in assay [7] is 78.2%; in assay [8], 80.5%; in assay [10] it was 79.2%.

On to `COc1cc2c(cc1O)CCN1C[C@@H](CC(C)C)[C@@H](O)C[C@@H]21`, for which the growth in assay [1] is 103%; in [2], 92.5%; in [3], 101%; in assay [4], 94.3%; in [5], 98.6%; in assay [6] it was 107%. The growth in [8] is 108%; in assay [9], 114%; in [10], 98.2%.

Consider `Cc1ccc(S(=O)(=O)n2cc(C(=O)C(=O)N3CCOCC3)c3ccccc32)cc1`, for which the growth in [1] was 77.8%; in assay [2], 59.6%; in assay [3], 91.5%; in assay [4], 85.7%; in assay [5], 89.1%; in assay [6], 97.9%. Also, the growth is 91.4% in assay [8], 101% in assay [9] and 75.1% in assay [10].

In the case of `Nc1cccc(-c2nc3sccn3c2-c2ccnc(NCCNS(=O)(=O)c3ccc(C(F)(F)F)cc3)n2)c1`, the growth in assay [1] is 35.4%; in [2] it was 61.7%; in assay [3] it was 38.3%; in assay [4], 90.5%; in assay [5], 43.2%; in assay [6], 53.5%. For the same compound, the growth in assay [7] was 36.3%; in [8], 53.4%; in assay [9], -15.1% (active); in assay [10], 71.5%.

Consider `COc1ccc2c(c1)[nH]c(=O)c1c3cccc(F)c3cn21`, for which the growth in [1] was 39.9%; in assay [2], -49.8% (active); in [3], 27.4%; in assay [4], 47.9%; in [5], 47.8%; in assay [6], 42.3%. Also, the growth in assay [7] is 6.16% (active); in [10] it was 15.8%.

For `C/C(=N/NC(=S)Nc1ccccc1)c1nc2ccc(Cl)cc2[nH]1`, the growth in assay [1] was -36.1% (active); in assay [2], 5.52% (active); in assay [3], -39.8% (active); in assay [4], -35.8% (active); in [5], -79.3% (active); in [6] it was -17.7% (active). For the same compound, the growth in assay [7] was 7.58% (active); in assay [8], -59.5% (active); in assay [10], -12.7% (active).

For `O=C(NNC(=S)Nc1ccccc1)c1cc2ccc1CCc1ccc(cc1)CC2`, the growth in assay [1] was 78.4%; in assay [2] it was 46.4%; in assay [3], 68.2%; in assay [4], 92.2%; in assay [5], 47.8%; in assay [6] it was 113%. The growth in assay [7] was 64.1%; in assay [8], 55.5%; in assay [9] it was 97.2%; in assay [10], 67.2%.
